Laboratory results reported in ChEMBL document CHEMBL1201862, “PubChem BioAssay data set” (2004).
Screen size: about 400,000 compounds; about 2,100 (0.53%) were called active. Another 14% or so got no clear call; they are omitted. No rule for the calls is given here. The sample as a whole holds a higher share of actives than the screen did.

biological target: Ataxin-2 (Homo sapiens) (UniProt Q99700); test: qHTS for Inhibitors of ATXN expression.; format: functional
Sequence (Q99700 whole entry): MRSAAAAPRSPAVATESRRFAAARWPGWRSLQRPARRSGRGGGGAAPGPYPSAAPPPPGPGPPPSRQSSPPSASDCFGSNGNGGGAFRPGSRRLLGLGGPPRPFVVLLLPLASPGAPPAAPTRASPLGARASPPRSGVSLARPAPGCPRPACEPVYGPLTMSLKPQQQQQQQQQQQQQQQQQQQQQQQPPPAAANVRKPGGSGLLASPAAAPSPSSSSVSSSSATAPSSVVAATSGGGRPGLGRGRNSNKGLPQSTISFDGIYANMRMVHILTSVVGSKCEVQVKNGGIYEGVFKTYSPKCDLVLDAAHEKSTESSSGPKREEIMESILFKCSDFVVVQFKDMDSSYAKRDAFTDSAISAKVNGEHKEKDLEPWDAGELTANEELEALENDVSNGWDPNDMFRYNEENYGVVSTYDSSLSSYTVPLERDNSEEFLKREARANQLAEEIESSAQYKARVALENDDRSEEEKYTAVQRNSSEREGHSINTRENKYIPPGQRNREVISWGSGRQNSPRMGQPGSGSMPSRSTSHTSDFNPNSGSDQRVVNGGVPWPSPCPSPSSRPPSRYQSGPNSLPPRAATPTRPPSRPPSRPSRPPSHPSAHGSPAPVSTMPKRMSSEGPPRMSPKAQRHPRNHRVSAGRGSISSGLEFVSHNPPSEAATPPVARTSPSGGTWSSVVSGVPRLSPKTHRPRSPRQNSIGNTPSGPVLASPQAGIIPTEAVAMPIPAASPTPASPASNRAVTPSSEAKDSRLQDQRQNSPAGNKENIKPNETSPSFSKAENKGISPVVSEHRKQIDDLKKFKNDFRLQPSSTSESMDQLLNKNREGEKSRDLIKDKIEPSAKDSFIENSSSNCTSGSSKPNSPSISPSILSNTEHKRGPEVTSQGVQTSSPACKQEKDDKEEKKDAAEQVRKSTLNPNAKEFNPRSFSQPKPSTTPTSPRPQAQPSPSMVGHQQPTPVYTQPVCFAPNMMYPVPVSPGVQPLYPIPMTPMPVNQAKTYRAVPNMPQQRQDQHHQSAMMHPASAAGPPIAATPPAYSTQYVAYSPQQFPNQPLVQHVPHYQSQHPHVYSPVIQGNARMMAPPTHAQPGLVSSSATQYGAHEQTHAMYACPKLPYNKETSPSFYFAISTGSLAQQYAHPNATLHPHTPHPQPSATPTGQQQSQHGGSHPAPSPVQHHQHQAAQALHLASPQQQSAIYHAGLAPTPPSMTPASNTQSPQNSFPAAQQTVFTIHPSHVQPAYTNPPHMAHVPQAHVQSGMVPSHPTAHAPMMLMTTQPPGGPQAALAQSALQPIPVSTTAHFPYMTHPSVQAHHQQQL

Row | SMILES | Potency
1 | O=C(Nc1cccc(-c2cn3ccccc3n2)c1)c1cccc(Cl)c1 | 39.8 µM (active)
2 | Cc1[nH]c2ccccc2c1/C=C/c1nc2ccccc2c(=O)n1CCO | inactive
3 | CCOC(=O)c1cc2c(=O)n3ccccc3nc2n(CCCOC)/c1=N\C(=O)C(C)(C)C | inactive
4 | CCOC(=O)c1cnn2c(O)cc(C)nc12 | inactive
5 | CCc1ccc(-c2cc(C(F)(F)F)n3nc(C(=O)Nc4c(C)nn(Cc5ccc(F)cc5)c4C)cc3n2)s1 | inactive
6 | COc1cc(C)c(/C=C(\C#N)C(=O)Nc2ccc(C)cc2)cc1C(C)C | inactive
7 | COc1ccc(C(=O)N[C@H](C(=O)NCCc2ccc3c(c2)OCCO3)C(C)C)cc1 | inactive
8 | Cc1cc(N(CCO)CCO)ccc1C(c1ccc(N(CCO)CCO)cc1C)c1ccccc1Cl | 39.8 µM (active)
9 | Cc1cc(=O)oc2c3c4c(cc12)OCCN4CCC3 | inactive
10 | COc1ccc(/C=N/NC(=O)CCn2nnc3ccccc32)cc1 | inactive
11 | Cc1ccc(S(=O)(=O)N2CCN(C(S)=NCc3ccc4c(c3)OCO4)CC2)cc1 | inactive
12 | COCCCn1c(=O)/c(=C\c2ccc(OC(F)F)c(OC)c2)s/c1=C(/C#N)C(N)=O | inactive
13 | O=C(C[C@H]1C[C@H](C(=O)N2CCOCC2)[C@@]2(CCC3CCCC3)c3[nH]c4ccc(Cl)cc4c3CCN2C1=O)NCCCn1ccnc1 | 28.2 µM (active)
14 | Oc1nc(C(Cl)Cl)nc2sc3c(c12)CCN(Cc1ccccc1)C3 | inactive
15 | CCCC(=O)NCn1nnc(-c2ccc(Cl)cc2)n1 | inactive
16 | NS(=O)(=O)c1ccc(N2N=C(c3ccc(Br)cc3)CC2c2ccc(F)cc2)cc1 (centres undefined) | inactive
17 | COC(=O)c1ccc(NCc2cc(O)ccc2O)cc1O | 39.8 µM (active)
18 | O=C(NCCO)Nc1ccc2nsnc2c1 | inactive
19 | Cc1cccc(C)c1OCCn1c(C2CC(=O)N(Cc3ccc(F)cc3)C2)nc2ccccc21 (centres undefined) | 39.8 µM (active)
20 | CC1=CC2=NC(=O)/C(=C\c3cc(C)n(-c4ccccc4)c3C)C(=N)N2O1 | inactive
21 | COC(=O)/C=C1/SC(NNC(=O)c2ccc(Cl)cc2Cl)=NC1=O | inactive
22 | CSc1nnc(N2C(=O)C(O)=C(C(=O)c3ccco3)C2c2ccc(F)cc2)s1 (centres undefined) | inactive
23 | CC(C)=CCc1cc([C@@H]2COc3c(ccc4c3C=CC(C)(C)O4)C2)c(O)cc1O | 35.5 µM (active)
24 | CC(C)NCCCCOc1cccc(Br)c1 | inactive
25 | CCc1nnc(NC(=O)c2sc3nc4c(cc3c2N)CCCCCC4)s1 | inactive
26 | COc1ccccc1Nc1nc2cc(C)ccc2cc1C#N | inactive
27 | OCC1(CCc2ccccc2)CCN(Cc2cccn2-c2cccnc2)CC1 | inactive
28 | CCOc1cc(CNCCc2ccc(S(N)(=O)=O)cc2)cc(Cl)c1OCc1ccccc1 | 25.1 µM (active)
29 | O=C(c1ccccc1)c1sc(Nc2ccc3c(c2)OCO3)nc1-c1ccccc1 | inactive
